Screening data from PubChem.
tim10-1 inh: tim10-1 yeast growth inhibition; inhibition, % at 20 µM; S. cerevisiae tim10-1 ts strain growth, BacTiter-Glo, 24 h; actives 2.2% (n = 330,000);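 active = inhibition of at least 40%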;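 note: mutant grown at 25 °C; 0% = DMSO wells with yeast and 100% = wells holding no yeast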
TIM10 inh: growth inhibitors of TIM10 yeast strain; S. cerevisiae TIM10 strain growth, BacTiter-Glo luminescence, 24 h; AID 463195; actives 1.4% (n = 330,000); inhibition, % at 10 µM;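 active = inhibition of 40% or more at the single tested concentration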;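 note: wild-type TIM10 isogenic control strain grown at permissive 25 °C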
SKKanGAS inh: SKKanGAS growth inhibition. actives 1.3% (n = 300,000). inhibition, % at 7.5 µM. S. pyogenes SKKanGAS, kanamycin growth, BacTiter-Glo, 6 h. AID 1662;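 active = mean replicate score, as percent of positive control median, at least 50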;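 note: strain carries kanamycin resistance gene driven by streptokinase promoter and grows in 40 µg/ml kanamycin; loss of luminescence reflects streptokinase promoter inhibition or plain growth inhibition; 0% = median of DMSO wells and 100% = positive control at its reference dose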
NALP3 yeast inh: NALP3 inhibition in yeast | Yeast reconstituted NLRP3/ASC/caspase-1, beta-gal luminescence, 24 h | inhibition, % at 10 µM | actives 0.39% (n = 330,000) | AID 2825;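 active = inhibition of 50% or more; inactive = inhibition below 50%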;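 note: plate controls were induced DMSO wells for no effect and uninduced yeast grown without galactose for full effect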
tim23-1 inh: growth inhibitors of tim23-1 mutant yeast; AID 463212; S. cerevisiae tim23-1 growth, BacTiter-Glo luminescence, 24 h; actives 1.3% (n = 330,000); inhibition, % at 20 µM;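 active = growth inhibition of the mutant yeast at or above 50%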;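 note: temperature-sensitive mutant grown at 25 °C; plate controls were DMSO-treated mutant yeast for no effect and medium wells lacking yeast for full effect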
PfHsp90 yeast 2: reduces growth (ATP signal) of yeast expressing P. falciparum Hsp90; actives 0.32% (n = 310,000); S. cerevisiae expressing PfHsp90, BacTiter-Glo ATP, 48 h; yeast lacking PDR1 and PDR3 efflux regulators; inhibition, % at 9.4 µM; AID 504621;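 active = every replicate shows inhibition above about 80%, whatever the replicate mean, limit read from the data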;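 note: 0% = DMSO neutral controls and 100% = 20 µM radicicol positive controls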
tim10-1 confirm: confirmation of tim10-1 mutant yeast growth inhibitors. inhibition, % at 20 µM. shares compounds with tim10-1 inh. S. cerevisiae tim10-1 ts strain growth, BacTiter-Glo, 24 h. actives 56% (n = 7,400). AID 463213;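 active = inhibition of yeast growth at or above a set limit in either of two repeat tests at 20 µM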;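 note: tim10-1 mutant grown at permissive 25 °C to find synthetic lethal compounds; 0% = DMSO yeast wells and 100% = medium wells without yeast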
tim10 confirm: confirmation of TIM10 yeast growth inhibitors; S. cerevisiae tim10 strain growth, BacTiter-Glo luminescence, 24 h; shares compounds with TIM10 inh; inhibition, % at 10 µM; actives 63% (n = 4,600);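 active = inhibition of yeast growth at or above a set limit in either of two replicates at 10 µM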;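 note: this counterscreen used the strain with wild-type TIM10; 0% = yeast with DMSO and 100% = medium wells lacking yeast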
tim23-1 confirm: confirmation of tim23-1 mutant yeast growth inhibitors. shares compounds with tim23-1 inh. inhibition, % at 20 µM. actives 83% (n = 4,400). S. cerevisiae tim23-1 growth, BacTiter-Glo luminescence, 24 h;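 active = inhibition above about 39% in either of two replicate wells at 20 µM, limit read from the data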;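 note: temperature-sensitive tim23-1 mutant grown at 25 °C; 0% = DMSO wells with yeast and 100% = medium wells without yeast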
* = called active by the depositor; u = inconclusive; x = no result shown. Sampled rows, rich in hits. Any-hit rate of the full collection: about 4.5%.

SMILES	tim10-1 inh	TIM10 inh	SKKanGAS inh	NALP3 yeast inh	tim23-1 inh	PfHsp90 yeast 2	tim10-1 confirm	tim10 confirm	tim23-1 confirm
COc1ccccc1NC(=S)NC(=O)c1ccc(-c2ccc(Cl)cc2)o1	17	9	-13	8	8	-14	x	x	x
CC(=O)N1CCSc2ccc(S(=O)(=O)Nc3ccccc3C)cc21	8	2	2	9	-7	-7	x	x	x
CCOc1ccc(NCc2nnc(SCc3ccc(Cl)cc3)n2-c2ccccc2)cc1	46*	47*	-6	14	52*	7	42*	-24	56*
CCc1noc(C)c1C(=O)NNC(=O)c1ccccc1F	-10	-4	-1	9	-8	-1	x	x	x
CCOc1cccc(CNc2ccc(O)cc2)c1OCc1ccc(Cl)cc1	43*	21	7	21	60*	13	32*	x	59*
COc1ccccc1CNC(=O)c1cc(S(=O)(=O)N2CCN(c3ccccc3)CC2)ccc1Cl	x	x	x	x	x	-12	x	x	x
CC1=CC(C)(C)N2C(=O)C(=O)c3cc(OC(=O)c4ccco4)cc1c32	51*	34	-9	8	68*	15	36*	x	1
Cc1cc(Cl)ccc1N=c1ssnc1Cl	52*	40	3	16	59*	u	55*	x	77*
COc1ccc(N(CC(=O)Nc2ccc3c(c2)OCCO3)S(=O)(=O)c2cccc(C)c2)cc1	8	9	x	16	27	-21	x	x	x
CCOc1ccc(CN2C(=O)c3ccccc3C2=O)cc1C(=O)N1CCC(C(N)=O)CC1	3	0	-14	-11	0	1	x	x	x
O=C(/C(=C/c1ccc(Cl)cc1)c1nc2ccccc2[nH]1)c1cccs1	56*	70*	0	50	51*	x	39*	71*	-31
Cc1ccc(C(=O)/C=C/c2cn(CN3CCN(C)CC3)c3ccccc23)cc1	52*	60*	-7	33	56*	-11	38*	55*	-93
Oc1ccc(Cl)cc1CNc1ccccn1	1	0	-4	15	4	-31	x	x	x
O=C1OC(c2ccc(Br)cc2)=N/C1=C\c1ccco1	57*	45*	8	14	58*	8	26	10	44*
COc1cc(NC(=O)NCC2CCN(Cc3ccccc3F)CC2)cc(OC)c1	5	-14	0	20	3	1	x	x	x
N#C/C(=C\c1c(Cl)cccc1Cl)c1nc2ccccc2[nH]1	63*	48*	12	5	61*	-12	53*	52*	73*
C=CCN(CC=C)c1nc2ccccc2nc1C(C#N)C(=O)OCCOC (centres undefined)	67*	41*	-1	33	59*	-9	72*	55*	66*
COC(=O)c1cc(=O)n(-c2ccc(F)cc2)c(=Nc2ccc(F)cc2)s1	56*	54*	-5	-8	67*	125*	57*	55*	44*
CCOC(=O)Nc1sc(C)nc1-c1ccccc1	-21	-7	-8	-7	0	0	x	x	x
Cc1cccnc1CN1CCN(Cc2nc(Cc3cccc(F)c3)no2)CC1	4	6	9	-5	5	-19	x	x	x
CN(/N=C/c1ccc(O)cc1O)c1ncc(C(F)(F)F)cc1Cl	45*	11	11	32	62*	-43	25	x	56*
Oc1c(N=NC(=S)Nc2ccccc2F)c2ccccc2n1Cc1ccccc1Cl	23	27	x	17	31	-11	x	x	x
O=C1NN=C(c2ccc(Cl)cc2)CC1c1cccc(Cl)c1 (centres undefined)	41*	7	16	10	56*	x	27	x	54*
CCn1c(SCC(=O)NCCc2ccccc2)nc2c([nH]c3ccccc32)c1=O	-11	-9	-8	12	-18	13	x	x	x
